Only some compounds are listed: those with a hit (about 5.6% of all), similar ones and a draw of the others.
Cardio protect: cardioprotection against H2O2-induced cell death, primary screen, uHTS, H9c2 cells, ATPLite luminescence | H9c2 cardiomyocytes, H2O2 injury protection, 2 h | protection from H2O2 cell death, % at 20 µM | 0.63% of 360,000 active | AID 588492, 2011;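 active means compounds giving at least 50% protection of heart cells from peroxide-induced death in the single-dose screen, raw or plate-pattern-corrected value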;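 further: 0% = DMSO wells with peroxide and 100% = DMSO wells without peroxide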
ALR inh: inhibitors of human ALR sulfhydryl oxidase, primary screen, biochemical, H2O2 detection, HRP-luminol luminescence, single point; inhibition, % (concentration not given with the values); AID 485317, 2010; FAD-linked sulfhydryl oxidase ALR (Homo sapiens), P55789; 3.8% of 290,000 active; purified ALR, DTT oxidation;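 active means mean replicate inhibition above about 79%, with every replicate also reaching it, limit read from the data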
Target sequence (P55789 whole entry, looked up): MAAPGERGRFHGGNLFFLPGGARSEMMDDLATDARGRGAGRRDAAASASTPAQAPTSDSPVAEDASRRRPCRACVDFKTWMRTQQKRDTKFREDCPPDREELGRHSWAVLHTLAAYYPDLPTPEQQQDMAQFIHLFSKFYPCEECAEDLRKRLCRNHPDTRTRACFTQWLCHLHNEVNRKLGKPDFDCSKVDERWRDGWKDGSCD
M18AAP inhibitor: PfM18AAP inhibitors, malaria aminopeptidase, primary screen, biochemical, QFRET, recombinant enzyme; M18 aspartyl aminopeptidase (Plasmodium falciparum 3D7); H-Glu-NHMec fluorogenic cleavage; inhibition, % at 7.35 µM; 1.2% of 290,000 active; AID 1822, 2009;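 active means inhibition above the campaign mean inhibition over all tested compounds plus 3 SD, cut at about 28% in these data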;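 further: 0% = plate median of test compound wells and 100% = 2 mM ZnCl2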
PHOSPHO1 block: PubChem AID 1565; Phosphoethanolamine/phosphocholine phosphatase (Homo sapiens), Q8TCT1; recombinant PHOSPHO1, absorbance phosphatase assay; inhibition, % at 13.3 µM; 1.1% of 290,000 active; in the data active means inhibition above about 60%
Target sequence (Q8TCT1 whole entry, looked up): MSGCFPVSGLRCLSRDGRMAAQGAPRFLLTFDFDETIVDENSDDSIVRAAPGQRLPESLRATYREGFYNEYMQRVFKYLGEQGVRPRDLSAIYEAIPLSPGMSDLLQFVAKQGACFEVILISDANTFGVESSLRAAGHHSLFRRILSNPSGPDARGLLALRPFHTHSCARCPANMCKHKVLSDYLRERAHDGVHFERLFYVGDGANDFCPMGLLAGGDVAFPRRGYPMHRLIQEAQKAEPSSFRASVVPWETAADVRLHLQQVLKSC
PfG6PD inh: PfG6PD enzyme inhibitors, primary screen, biochemical, fluorescence intensity, uHTS; glucose-6-phosphate dehydrogenase-6-phosphogluconolactonase (Plasmodium falciparum 3D7); PfGluPho enzyme, NADPH resazurin-diaphorase fluorescence; inhibition, % at 20 µM; 0.78% of 350,000 active; AID 504690, 2011;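 active means inhibition reaching at least a set limit at 20 µM in the primary screen, cut at about 59% in these data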;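 further: 0% = DMSO wells with substrate and 100% = DMSO wells lacking glucose-6-phosphate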
The depositor's hits bear a star; x = no result given.

SMILES	Cardio protect	ALR inh	M18AAP inhibitor	PHOSPHO1 block	PfG6PD inh
CN(C)[C@@H]1C(=O)C(C(=O)NCN2CCCC2)=C(O)[C@@]2(O)C(=O)C3=C(O)c4c(O)cccc4[C@@](C)(O)C3CC12 (stereo partly specified)	x	x	28.4*	1.1	x
CCn1c(COc2ccccc2)nnc1SCC(=O)c1cccc([N+](=O)[O-])c1	-4.2	-0.3	6.5	-56.6	24.3
CC(=O)Nc1ccc(SCCN2CC[C@@H](C(C)(C)C)CCC2=O)cc1	-1.2	99.0*	x	x	12.0
Cn1c(=O)c2ccccc2n(Cc2ccccc2Cl)c1=O	-5.5	-6.2	-12.5	18.7	-10.8
CC(C)Oc1cccc(C(=O)N/N=C/c2coc3ccccc3c2=O)c1	-4.6	97.5*	12.3	41.8	3.5
CC1(C(=O)NCc2cccs2)CCN1C(=O)Cc1ccc(Cl)cc1Cl (stereo unspecified)	5.6	x	x	x	x
CCn1c(CCc2ccccc2)n[nH]c1=S	3.3	9.8	24.9	-9.1	20.5
CN(CC(=O)NCCc1ccc(S(N)(=O)=O)cc1)CC(=O)Nc1ccccc1C(F)(F)F	0.6	54.3	x	x	-8.3
Cc1ccc(NC2=C/C(=N/S(=O)(=O)c3cccs3)c3ccccc3C2=O)cc1	-17.7	-82.2	3.1	4.7	29.9
Nc1c(C(=O)c2ccccc2)sc2nsc(SCCN3CCOCC3)c12	-4.6	14.4	27.2	60.8*	58.0
O=C(N/C(=C/c1cccc(Br)c1)C(=O)N1CCOCC1)c1ccco1	0.1	x	x	x	12.5
CCCc1nnc(NC(=O)C23CC4CC(CC(C4)C2)C3)s1	3.9	-3.8	-4.5	13.7	-8.0
Oc1ccc(/C=N\Nc2cc(N3CCOCC3)nc(N3CCOCC3)n2)c(O)c1	33.1	85.4*	25.8	-4.0	9.3
CCCCCCc1c(O)nc(SCCN2CCOCC2)[nH]c1=O	9.0	36.6	-1.9	67.6*	-16.7
Cc1cc(C)c(NC(=O)Nc2ccc3c(c2)OCO3)c(C)c1	1.4	-3.6	-8.2	16.2	-15.9
COc1cc(/C=N/NC(=O)c2ccc(-n3cccc3)cc2)ccc1O	24.3	99.3*	9.4	-4.6	13.0
CC(=O)Nc1cccc(C(=O)/C=C/c2ccc(/C=C/C(=O)c3cccc(NC(C)=O)c3)cc2)c1	x	-3.1	-1.9	6.0	x
O=S(=O)(c1ccc(Cl)cc1)c1cc(O)ccc1O	56.5*	99.2*	-3.7	8.8	17.0
COc1cccc(NC(=O)NCc2ccccc2Cl)c1	-2.2	-1.4	x	x	8.9
O=C(NNc1c(Cl)cc(Cl)cc1Cl)c1cccc([N+](=O)[O-])c1	-4.7	92.7*	9.1	4.1	0.9
c1ccc(-c2noc(CSc3nc4ccccc4o3)n2)cc1	-13.7	86.3*	3.3	20.7	-5.7
COc1ccc(Oc2nc(-c3cccnc3)nc3ccccc23)cc1	2.8	-11.1	-1.2	24.0	11.3
CC(=O)Nc1ccc(S(=O)(=O)Nc2nc3ccccc3nc2Nc2ccc(N)cc2)cc1	-13.8	99.8*	-6.5	29.8	-5.9
S=C(NCCCc1cnc[nH]1)NCCCN(Cc1ccc(Cl)cc1)c1ccc(Br)cn1	1.5	x	x	x	x
O=C(Nc1ccc(F)cc1)C1CCCO1 (stereo unspecified)	1.5	-4.0	6.7	32.3	-6.4
SMILES	Cardio protect	ALR inh	M18AAP inhibitor	PHOSPHO1 block	PfG6PD inh
COc1ccc(-c2nc(CSCC(=O)NC3CCCc4ccccc43)c(C)o2)cc1OC (stereo unspecified)	5.5	x	-0.9	2.7	1.7
Cc1ccc(/C=N/n2c(-c3cccnc3)n[nH]c2=S)o1	5.0	31.2	20.3	-99.7	13.5
COc1ccc(C(=O)NCCn2cc(SCC(=O)NCc3ccco3)c3ccccc32)cc1	-1.5	8.0	1.7	61.5*	9.2
Cc1ccc(NC(=O)Cn2c(=S)[nH]c3ccccc32)cc1	-6.4	-6.3	4.7	62.2*	38.8
COc1cccc(/C(C)=N/Nc2ccc(S(=O)(=O)N3CCCCC3)cn2)c1	-11.2	-2.5	x	x	18.6
COc1ccc(/C=N/NC(=O)c2cc(-c3ccc4c(c3)OCO4)n[nH]2)cc1OC	65.1*	-3.3	4.0	-2.9	-1.2
COc1cc(Cl)cc(/C=C/c2ccc3cccc(O)c3n2)c1OC	57.3*	-22.1	-10.0	5.5	20.2
CC(=O)Nc1cccc(C(=O)/C=C/c2cccs2)c1	26.2	96.9*	5.2	8.8	2.5

Assay outcomes deposited in PubChem BioAssay by several laboratories.
